The sample as a whole holds a higher share of hits than the screen did.
mHTT CaM bind – mutant huntingtin-calmodulin interaction inhibitors – biochemical, AlphaScreen, primary screen | AlphaScreen His-mHTT/GST-CaM binding, luminescence | P42858 | 190,000 compounds, 3.6% hits | inhibition, % at 15 µM
Pf apPOL inh – Pf-apPOL inhibitors, biochemical, fluorescence | Recombinant Pf-apPOL, molecular beacon fluorescence, 1.5 h | inhibition, % at 10 µM | 210,000 compounds, 0.25% hits
Each line names hits and unclear results; the compound was inactive in the other large screens; ! = not active in a repeat. Rule as the data show it: active = inhibition above about 50%; inactive = the rest.

Nc1ccc2oc(-c3ccccc3Cl)cc(=O)c2c1O	none
O=C(Nc1nc2c(s1)CN(CC(=O)N1CCCc3ccccc31)CC2)c1cnccn1	mHTT CaM bind 63
Cc1nn2c(N)cc(-c3ccccc3)nc2c1-c1ccccc1	mHTT CaM bind 83
Cc1cc(F)ccc1NC(=O)C1CCN(c2cncnc2N2CCOCC2)CC1	none
Nc1ccc2cc3ccc(N)cc3nc2c1	mHTT CaM bind 55 (no result: Pf apPOL inh)
CCCn1cnc2ccc(-c3noc(Cc4cccs4)n3)cc21	none
O=C(CSc1cccc2cccnc12)c1ccc(F)cc1	none
O=C(Nc1ccc(F)cc1)C1CCCN(C(=O)c2ccc(Cl)cc2)C1 (stereo not drawn)	none
O=C(Nc1nc(-c2ccccn2)cs1)c1ccc(S(=O)(=O)N2CCCCC2)cc1	mHTT CaM bind 100
C[C@@H]1[C@H](c2ccccc2)OCCS(=O)(=O)N1Cc1ccc(F)cc1	none
COCOCCn1cc(CN2CCS(=O)(=O)N(Cc3ccc(-c4ccc(Cl)cc4)cc3)C(C)C2=O)nn1 (stereo not drawn)	none
Cc1ccc(C(=O)N2CCC3(CC2)NC(=O)c2ccc(F)cc2N3C)c(C)c1	none
O=[N+]([O-])c1ccc(-c2noc(-c3ccco3)n2)cc1	none
Cc1ccc(C(=O)NC(N)=Nc2nc3ccccc3o2)cc1	none
Cc1cc2[nH]c(C(=O)Nc3cccc(Cl)c3C)c(CN3CCOCC3)c2s1	none
O=C(Nc1ccc(Cl)cc1)N1CCC(n2cnc3ccc(F)cc3c2=O)CC1	none
CCOC(=O)c1cc(-c2ccnn2S(=O)(=O)c2cccc(C(F)(F)F)c2)on1	Pf apPOL inh 81.9 (no result: mHTT CaM bind)
CCC(C)NC(=O)c1cnn2c(-c3ccc(C)c(C)c3)ccnc12 (stereo not drawn)	none
O=[N+]([O-])c1cccc(-c2ccc(SCc3ccccn3)nn2)c1	none
COc1ccc(C(CCN2CCCCC2)c2c(O)cc(OC)cc2OC)cc1 (stereo not drawn)	none
Cc1ccc(N2NC(=O)/C(=C\c3ccc(Cl)cc3Cl)C2=O)cc1Cl	mHTT CaM bind 90
Cc1ccc2[nH]cc(CCN3CC(C(=O)Nc4ccccc4C)CC3=O)c2c1 (stereo not drawn)	none
O=c1[nH]c(CN2CCCCC2)nc2c1oc1ccccc12	Pf apPOL inh 69
CCOc1ccc(C2C(C(=O)Nc3ccc(C)cn3)=C(C)NC3=C2C(=O)CCC3)cc1 (stereo not drawn)	none
O=C1NN(c2ccc(Br)cc2)C(=O)/C1=C/c1cc([N+](=O)[O-])ccc1Cl	mHTT CaM bind 89
CC1=C(c2ccc(Cl)cc2)NN=C(N=Cc2ccco2)S1	none
O=C1N=C(N2CCOCC2)S/C1=C\C1=Cc2ccccc2OC1	none (no result: Pf apPOL inh)
COc1ccc(C2Nc3c(C)ccc(Cl)c3C3C=CCC32)cc1[N+](=O)[O-] (stereo not drawn)	none
CC(=O)C1=C(C)NC(SCC(=O)c2ccc(C)cc2)=C(C#N)C1c1ccco1 (stereo not drawn)	none
COCCNC(=O)C(=O)NCc1ccc(F)cc1F	none
COc1ccc(C(NC(=O)C(C)C)c2ccc3cccnc3c2O)cc1 (stereo not drawn)	mHTT CaM bind 100
Cc1ccsc1C(=O)N1CCCC(c2n[nH]c(C3CC3)n2)C1 (stereo not drawn)	none
CC1(C)CC(=O)C2=C(C1)OC(N)=C(C#N)C2c1cn(-c2ccccc2)nc1-c1ccccc1 (stereo not drawn)	mHTT CaM bind 76
c1cc(-c2nc3c4c5c(sc4ncn3n2)CCCC5)ccn1	none
Cc1ccccc1-n1nc2c(c1NC(=O)C13CC4CC(CC(C4)C1)C3)CSC2	none
COc1ccc(/C=C(\C#N)c2nc3ccc(C)cc3[nH]2)cc1	none
CCCn1cc2c3c(cccc31)CN(C(=O)NCCCOC)CC2	none
Cc1ccc(N=Cc2cc(C)c(C)cc2O)c(O)c1	mHTT CaM bind 53
CCNC(=O)C1CCN(c2nc3ccc(-c4ccc(OC)cc4)nc3s2)CC1	mHTT CaM bind 62.0
COc1ccc(NC(=O)CN2C(=O)C(c3ccccc3)=NC23CCCCCC3)cc1	none
CCc1ccc(NC(=O)C2CCCN(S(=O)(=O)c3ccc(Br)s3)C2)cc1 (stereo not drawn)	none
COCCNc1c2c(c(C#N)c3nc4ccccc4n13)CCCC2	none
C(=C1c2ccccc2-c2ccccc21)c1ccccn1	none
O=C(C1CCCc2c1[nH]c1ccccc21)N1CCN(c2ccccc2F)CC1 (stereo not drawn)	none
CC(=O)Nc1ccc(-c2noc(C3CCN(C(=O)c4cc5ccccc5[nH]4)CC3)n2)cc1	mHTT CaM bind 98
COc1ccc(OC)c(CN2CCc3nc(N4CCN(c5ncccn5)CC4)ncc3C2)c1	mHTT CaM bind 99
Cc1c(Cl)cccc1NC(=O)N1CC(C)Oc2ccccc21 (stereo not drawn)	none
CC(C)(C)C(=O)N1CCN(c2nc(CN3CCCCC3)cs2)CC1	none
CC(C)CC(=O)Nc1ccc([N+](=O)[O-])cc1Cl	none
CC1(O)NC(C(C#N)C#N)=C(C#N)C(c2ccc(F)cc2)C1[n+]1ccccc1 (stereo not drawn)	none
c1ccc(CN2CCCC(c3nc(-c4cccnc4)n[nH]3)C2)nc1 (stereo not drawn)	mHTT CaM bind 99
Fc1ccc(-c2csc(Nc3ccc(Cl)cc3)n2)cc1	mHTT CaM bind 97
CCn1cc(-c2nc(C)c(C(=O)Nc3ccc(C)cc3)s2)c2cccnc21	none

From PubChem BioAssay
